Measurements published in PubChem BioAssay (EPA / NIEHS).
Records with an inconclusive call do not appear. Active and inactive are the calls of the source. Rule for the calls, unless noted: active = hit-call score of the fitted dose curve at least 0.9, where 1 is the maximum; inconclusive = response in the unintended direction; inactive = score below 0.9.

Legend:
[1] = STM_H9_CystineISnorm_perc: Stemina devTOX quickPredict H9 human embryonic stem cell (hESC)-based Assay for Cystine (CYSS) Metabolite Biomarker, Normalized (AID 2283713; active = hit-call score of the fitted dose curve at least 0.9, where 1 is the maximum; inactive = score below 0.9)
Outline: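 Undifferentiated H9 hESCs exposed 72 h, compound and media replaced every 24 h; final 24-h media analysed by UPLC-HRMS. Cystine normalized to C13 spike-in standard and median 0.1% DMSO control.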

[2] = STM_H9_OrnCyssISnorm_ratio: Stemina devTOX quickPredict H9 human embryonic stem cell (hESC)-based Assay for Ornithine (ORN):Cystine (CYSS) Ratio (AID 2283714)
Outline: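 Undifferentiated H9 hESCs exposed 72 h, media and compound replaced every 24 h; final 24-h conditioned media deproteinized and analysed by UPLC-HRMS against C13 spike-ins. Value is the internal-standard-normalized ORN/CYSS ratio versus 0.1% DMSO.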

[3] = CEETOX_H295R_MTT_cell_viability: Viability Assessment in the CeeTox HT-H295R MTT Assay (AID 2283718; active = hit-call score of the fitted dose curve at least 0.9, where 1 is the maximum; inactive = score below 0.9;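 for AC50: curve fitted both ways so AC50 may mark viability loss or gain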)
Outline: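 Human H295R adrenal cells, prestimulated 48 h with 10 uM forskolin, were exposed 48 h to chemicals in 0.1% DMSO. Viability was measured in the same wells by MTT (0.5 mg/ml, 4 h, 37 C), absorbance 570/650 nm, as percent of controls.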

[4] = Tanguay_ZF_120hpf_ActivityScore_legacy: (Legacy) Oregon State University Tanguay Lab 120 Hour Post-fertilization zebrafish Assay Score for Activity (AID 2283742);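 for AC50: dechorionated Tropical 5D wild-type zebrafish embryos held singly per well; static exposure from 6 hpf until 120 hpf at 28 °C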
Outline: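 Dechorionated Tropical 5D embryos, one per well from 6 hpf, statically exposed to 120 hpf at 28 °C in 0.64% DMSO. Mortality and malformations scored binary by brightfield microscopy; activity score combines 18 endpoints, fitted positively versus DMSO.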

[5] = ACEA_AR_antagonist_AUC_viability: ACEA Biosciences xCELLigence Real-Time Cell Analysis on Androgen Receptor Antagonism for Viability (AID 2283776);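 note: 22Rv1 human prostate cancer cells growing on impedance electrode plates; hits lower the growth signal relative to DMSO meaning cytotoxicity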
Outline: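 22Rv1 prostate cells, continuous dosing up to 100 uM final (0.5% DMSO max), duplicate plates. Growth measured by impedance; AUC at 80 h, loss of signal vs DMSO.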

[6] = ACEA_AR_agonist_AUC_viability: ACEA Biosciences xCELLigence Real-Time Cell Analysis on Androgen Receptor Agonism for Viability (AID 2283775);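 for AC50: viability read 80 hours after compound addition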
Outline: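 Real-time impedance tracking of 22Rv1 growth, readings every 5 min for 5 h then hourly; area-under-curve viability endpoint at 80 hours, relative to DMSO. Compounds at eight concentrations, 1:4 steps, top 100 uM, n = 2.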

[7] = ArunA_CellTiter_hNC: Viability Assessment in the ArunA Biomedical's Oris Neural Crest (hNC) Cell Migration Assay (AID 2283752)
Outline: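 Human H9-derived neural crest cells plated on Matrigel (60,000/well) with LIF and bFGF, incubated 16 h, then exposed 72 h to chemical in test medium. Viability measured with CellTiter Aqueous One reagent; loss of signal versus DMSO.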

[8] = ArunA_Migration_hNC: ArunA Biomedical's Oris Neural Crest (hNC) Cell Migration Assay (AID 2283755)
Outline: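 Human H9-derived neural crest stem cells, 60,000/well on Matrigel, 16 h at 37C, then 72 h chemical exposure after seeding-stopper removal. Migration into detection zone read as calcein-AM fluorescence (ex494/em517), relative to DMSO.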

[9] = ArunA_NOG_NucleusCount: ArunA Biomedical's Neurite Outgrowth (NOG) Assay for Nucleus Count (AID 2283756)
Outline: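 Human H9-derived differentiated neurons were exposed for 48 h right after seeding. Hoechst-stained nuclei gated by size and intensity were counted by automated high-content imaging as viable neurons. Loss of signal vs DMSO.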

[10] = ArunA_NOG_NeuriteLength: ArunA Biomedical's Neurite Outgrowth (NOG) Assay for Neurite Length (AID 2283757)
Outline: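 Differentiated human H9-derived neurons were exposed for 48 h from seeding, then stained with Hoechst and βIII-tubulin. Automated high-content imaging gave total neurite length per valid neuron, counting processes >10 um. Loss of signal was scored versus DMSO.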

[11] = ArunA_NOG_NeuritesPerNeuron: ArunA Biomedical's Neurite Outgrowth (NOG) Assay for Neurites Per Neuron (AID 2283758)
Outline: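 Differentiated human H9-derived neurons exposed to chemicals for 48 h from seeding, then stained with Hoechst and βIII-tubulin/DyLight 488. Automated imaging counted neurites (processes >10 um) per valid neuron; loss of signal versus DMSO scored.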

[12] = molecular target: Luciferin 4-monooxygenase (Photinus pyralis) (UniProt P08659); experiment: CCTE_Simmons_QuantiLum_inhib_2: CCTE's Firefly Luciferase Inhibition Assay, Simmons Lab (AID 2283767);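 for AC50: potency for inhibitors that lower luciferase luminescence relative to DMSO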
Outline: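 Cell-free recombinant firefly luciferase (5 ng/well) in 200mM potassium phosphate with 1 mg/ml BSA, 30 min at 37C with 8 concentrations from 5 nM to 87.5 uM [final], 0.5% DMSO. Luminescence read after D-luciferin (150uM)/dATP (147uM) reagent injection, pH 7.8; triplicates.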

Chain of Luciferin 4-monooxygenase (Photinus pyralis) (P08659 whole entry, looked up): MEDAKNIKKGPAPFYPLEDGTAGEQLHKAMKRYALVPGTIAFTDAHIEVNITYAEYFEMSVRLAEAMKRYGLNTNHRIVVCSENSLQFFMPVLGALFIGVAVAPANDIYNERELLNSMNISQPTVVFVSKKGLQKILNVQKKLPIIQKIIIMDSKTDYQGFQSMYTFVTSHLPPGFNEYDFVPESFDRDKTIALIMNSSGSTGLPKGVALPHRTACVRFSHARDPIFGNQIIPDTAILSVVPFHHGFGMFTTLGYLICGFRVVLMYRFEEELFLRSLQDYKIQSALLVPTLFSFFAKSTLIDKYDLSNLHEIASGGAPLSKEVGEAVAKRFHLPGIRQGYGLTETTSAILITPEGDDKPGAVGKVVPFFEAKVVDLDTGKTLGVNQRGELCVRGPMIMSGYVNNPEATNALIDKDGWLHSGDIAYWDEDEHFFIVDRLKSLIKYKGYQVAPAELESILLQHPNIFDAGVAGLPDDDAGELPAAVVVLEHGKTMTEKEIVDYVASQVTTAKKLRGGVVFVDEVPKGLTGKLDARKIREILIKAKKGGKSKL

Q: What does the source list for `C[C@@H]1C[C@H]2[C@@H]3CCC4=CC(=O)C=C[C@]4(C)[C@@]3(F)[C@@H](O)C[C@]2(C)[C@@]1(O)C(=O)COP(=O)(O)O`?
A: outcome [1]: inactive; outcome [2]: inactive; outcome [3]: inactive; outcome [4]: inactive; outcome [5]: inactive

Q: With `CCc1ccc(CCOc2ccc(CC3SC(=O)NC3=O)cc2)nc1` (configuration not stated) as the molecule, how does the AC50 [1] read?
A: 88.9 µM (active)

Q: And the AC50 [2]?
A: 84.5 µM (active)

Q: And the outcome [3]?
A: inactive

Q: What about the outcome [4] of the same molecule?
A: inactive

Q: What about the AC50 [6] of the same molecule?
A: 50 µM (active)

Q: And the AC50 [5]?
A: 26.5 µM (active)

Q: With `O=C(O)Cc1cc(I)c(Oc2cc(I)c(O)c(I)c2)c(I)c1` as the molecule, how does the outcome [1] read?
A: inactive

Q: What about the outcome [2] of the same molecule?
A: inactive

Q: What about the AC50 [4] of the same molecule?
A: 3.08 µM (active)

Q: What about the outcome [7] of the same molecule?
A: inactive

Q: And the outcome [8]?
A: inactive

Q: What about the outcome [9] of the same molecule?
A: inactive

Q: What about the outcome [10] of the same molecule?
A: inactive

Q: And the outcome [11]?
A: inactive

Q: And the AC50 [6]?
A: 51.7 µM (active)

Q: And the AC50 [5]?
A: 46.6 µM (active)

Q: Which results are given for `CCc1nn(C2CCCCC2)c2cc(C3(C#N)CCC(C(=O)O)CC3)ccc12` (configuration not stated)?
A: outcome [3]: inactive; AC50 [4]: 0.421 µM (active); outcome [5]: inactive

Q: For `N#C[C@@H]1CC(F)(F)CN1C(=O)CNC1CC2CCC(C1)N2c1ncccn1` (some centres not stated), which outcome [1] is on record?
A: inactive

Q: And the outcome [4]?
A: inactive

Q: And the outcome [12]?
A: inactive

Q: And the outcome [5]?
A: inactive

Q: Which outcome [1] does the source give for `Nc1cccc2c(N)cccc12` here?
A: inactive

Q: And the outcome [2]?
A: inactive

Q: And the outcome [3]?
A: inactive

Q: What about the outcome [4] of the same molecule?
A: inactive

Q: And the AC50 [12]?
A: 10.6 µM (active)

Q: With `CCCCCCCCC(=O)O` as the molecule, how does the outcome [3] read?
A: inactive

Q: And the outcome [4]?
A: inactive

Q: What about the outcome [6] of the same molecule?
A: inactive

Q: What about the outcome [5] of the same molecule?
A: inactive

Q: Which outcome [3] does the source give for `O=[N+]([O-])c1ccc(O)cc1` here?
A: inactive

Q: And the outcome [4]?
A: inactive

Q: And the outcome [6]?
A: inactive

Q: What about the outcome [5] of the same molecule?
A: inactive

Q: Which results are given for `c1ccc2c(c1)Cc1ccccc1-2`?
A: outcome [3]: inactive; outcome [4]: inactive; outcome [6]: inactive; outcome [5]: inactive

Q: Which AC50 [1] does the source give for `CC(O)CO` (configuration not stated) here?
A: 675000 µM (active)

Q: And the outcome [4]?
A: inactive

Q: What about the outcome [6] of the same molecule?
A: inactive

Q: And the AC50 [5]?
A: 11.9 µM (active)

Q: For `CC(C)(C)c1cc(C(C)(C)C)c(O)c(C(C)(C)C)c1`, which outcome [4] is on record?
A: inactive

Q: And the outcome [12]?
A: inactive

Q: What does the source list for `O=C(OCCOCCOC(=O)c1ccccc1)c1ccccc1`?
A: outcome [1]: inactive; outcome [2]: inactive; outcome [4]: inactive; outcome [6]: inactive; outcome [5]: inactive

Q: With `CCC(=C(c1ccc(O)cc1)c1ccc(OCCN(C)C)cc1)c1ccccc1` as the molecule, how does the outcome [3] read?
A: inactive

Q: And the outcome [4]?
A: inactive

Q: And the outcome [12]?
A: inactive

Q: And the AC50 [6]?
A: 6.23 µM (active)

Q: What about the AC50 [5] of the same molecule?
A: 5.79 µM (active)

Q: With `c1ccc2c(c1)ccc1ccccc12` as the molecule, how does the AC50 [1] read?
A: 80.3 µM (active)

Q: And the AC50 [2]?
A: 78.7 µM (active)

Q: And the outcome [4]?
A: inactive

Q: And the AC50 [6]?
A: 50 µM (active)

Q: What about the AC50 [5] of the same molecule?
A: 50 µM (active)

Q: With `CN(C)C=O` as the molecule, how does the outcome [1] read?
A: inactive

Q: Which outcome [1] does the source give for `CN1CCC[C@H]1c1cccnc1` here?
A: inactive

Q: What about the outcome [3] of the same molecule?
A: inactive

Q: What about the outcome [4] of the same molecule?
A: inactive

Q: And the outcome [6]?
A: inactive

Q: What about the outcome [5] of the same molecule?
A: inactive

Q: For `Oc1cccc(O)c1`, which AC50 [3] is on record?
A: 1.35 µM (active)

Q: What about the outcome [4] of the same molecule?
A: inactive

Q: What about the AC50 [12] of the same molecule?
A: 16.1 µM (active)

Q: And the outcome [5]?
A: inactive

Q: Which AC50 [1] does the source give for `Cc1cc(CCN2CCN(c3nsc4ccccc34)CC2)cc2c1NC(=O)CC2(C)C` here?
A: 8.41 µM (active)

Q: What about the AC50 [2] of the same molecule?
A: 7.94 µM (active)

Q: And the AC50 [3]?
A: 11.1 µM (active)

Q: What about the AC50 [4] of the same molecule?
A: 3.78 µM (active)

Q: And the AC50 [6]?
A: 9.03 µM (active)

Q: What about the AC50 [5] of the same molecule?
A: 21.4 µM (active)

Q: Which outcome [3] does the source give for `NC(=O)N(O)[C@@H]1C=C[C@H](Oc2cccc(Oc3ccc(F)cc3)c2)C1` here?
A: inactive

Q: What about the outcome [4] of the same molecule?
A: inactive

Q: What about the AC50 [12] of the same molecule?
A: 16.7 µM (active)

Q: What about the AC50 [6] of the same molecule?
A: 40.8 µM (active)

Q: What about the AC50 [5] of the same molecule?
A: 25 µM (active)

Q: For `CCN(CC)CCNc1ccc(CNC=O)c2sc3ccc(OC)cc3c(=O)c12`, which AC50 [1] is on record?
A: 2.53 µM (active)

Q: What about the AC50 [2] of the same molecule?
A: 5.78 µM (active)

Q: And the outcome [4]?
A: inactive

Q: What about the outcome [12] of the same molecule?
A: inactive

Q: And the AC50 [6]?
A: 7.1 µM (active)

Q: And the AC50 [5]?
A: 5.35 µM (active)

Q: Which results are given for `O=c1c(-c2ccc(O)cc2)coc2cc(O)ccc12`?
A: outcome [3]: inactive; outcome [4]: inactive; AC50 [12]: 8.1 µM (active); outcome [6]: inactive; outcome [5]: inactive

Q: Which results are given for `CCCOC(=O)c1ccc(O)cc1`?
A: outcome [3]: inactive; AC50 [4]: 43.3 µM (active); outcome [6]: inactive; outcome [5]: inactive

Q: With `CCCOc1sc(C(=O)N2CCC(c3cc(CN)ccc3F)CC2)c(C)c1Br` as the molecule, how does the outcome [4] read?
A: inactive

Q: Which results are given for `COC(=O)CCCCC(=O)OC`?
A: outcome [3]: inactive; outcome [4]: inactive; outcome [6]: inactive; outcome [5]: inactive
